Assay outcomes from PubChem BioAssay.
HT1080 IDH1KD tx – qHTS for induction of synthetic lethality in tumor cells producing 2HG: qHTS for the HT-1080-IDH1KD cell line; HT-1080 IDH1 knockdown viability, ATP luminescence, 48 h; Potency, µM (highest dose often 46.1 µM), usual class: cytotoxic; 360,000 tested, 2% active; AID 686971, 2013
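Luminescent ATP read-out (CellTiter-Glo, 10 min at room temperature) after 48 h compound exposure at 37 °C gave viability of IDH1-knockdown HT-1080 cells. Activity was normalised to DMSO and cell-free wells, then fitted as concentration-response curves.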
DT40 TDP1 no CPT – qHTS for Inhibitors of human tyrosyl-DNA phosphodiesterase 1 (TDP1): qHTS in cells in absence of CPT | AID 686978, 2013 | DT40 Tdp1-/- hTDP1 cells, no CPT, ATP luminescence, 48 h | Potency, µM (top dose mostly 46.2 µM), hits mostly inhibitors | 420,000 tested, 15% active; further: nearly all actives have a fitted effect of over 55% in size
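DT40 Tdp1-/-;hTDP1 cells, no CPT (DMSO vehicle only), 400 cells/well; compounds pin-transferred; ≥48 hr, 37 °C; CellTiter-Glo 30 min RT dark, luminescence read.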
HepG2 tox – qHTS for Inhibitors of TGF-b: Cytotox Counterscreen; 410,000 tested, 0.76% active; HepG2 CAGA-GFP viability, ATP luminescence, 18 h; Potency, µM (highest dose often 46.1 µM), most hits filed as cytotoxic
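HepG2 CAGA-GFP cells (1000/well, DMEM with 1% FBS) received compound, then TGF-beta at 500 pg/mL final, and were incubated 18 hours at 37 degrees C. Viability was read by CellTiter-Glo luminescence. Media-only wells were set as complete cell-killing and DMSO as no toxicity.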
HT1080-NT tox – qHTS for induction of synthetic lethality in tumor cells producing 2HG: qHTS for the HT-1080-NT fibrosarcoma cell line; HT-1080-NT fibrosarcoma viability, CellTiter-Glo ATP luminescence, 48 h; Potency, µM (series often up to 46.1 µM), usual class: cytotoxic; 360,000 tested, 1.6% active; AID 686970, 2013;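 further: NT is the 2HG producing partner of a matched IDH1 knockdown line; nearly all actives have a fitted effect of over 55% in size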
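Fibrosarcoma NT cells, 750 per well in 5% FBS RPMI, were exposed to compound for 48 hours. Viability: CellTiter-Glo luminescence.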
TGFb inhibitor – qHTS for Inhibitors of TGF-b | HepG2 CAGA-GFP TGF-b/SMAD3 reporter, GFP fluorescence, 18 h; TGF-beta stimulated, 500 pg/mL final | Potency, µM (series often up to 46.1 µM), usual class: inhibitors | AID 588855, 2011 | 410,000 tested, 1.2% active; further: nearly all actives have a fitted effect of over 65% in size
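HEPG2 CAGA-GFP cells (1000/well, DMEM with 1% FBS) were pre-incubated 2 h at 37 degrees C, given compound by pin tool, then stimulated with TGF-beta at 500 pg/mL final for 18 h before per-cell GFP fluorescence imaging.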
DT40 TDP1 CPT – qHTS for Inhibitors of human tyrosyl-DNA phosphodiesterase 1 (TDP1): qHTS in cells in presence of CPT. AID 686979, 2013. chicken DT40 Tdp1-/-;hTDP1 cells + 20 nM CPT, ATP luminescence, 48 h. 420,000 tested, 12% active. Potency, µM (top dose mostly 46.2 µM), most hits filed as inhibitors; further: nearly all actives have a fitted effect of over 55% in size
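Chicken DT40 Tdp1-/- cells complemented with human TDP1, 400 cells/well, exposed to compounds plus 20 nM camptothecin for at least 48 h at 37 C; viability read as ATP content by CellTiter-Glo luminescence.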
A number is an active result; . = inactive; ? = inconclusive; / = no result given; ! = not active in a repeat; [ ] = remark or other dose. In the library only some 17% were active in any assay of this set; here they are far more common. The call rests on the fitted dose curve; in most records, active means well fitted curve in the direction sought with a large enough effect; inconclusive means small, poorly fitted or top-dose-only effect, or another doubt; inactive means no such curve, though single readings can be large; an effect the other way counts as inactive or inconclusive.

SMILES	HT1080 IDH1KD tx	DT40 TDP1 no CPT	HepG2 tox	HT1080-NT tox	TGFb inhibitor	DT40 TDP1 CPT
OCC[C@@H]1NCc2cc(CO)cc(-c3ccccc3)c21	.	18µM	.	.	.	21µM
Cc1ccccc1CNC(=O)C(=O)NCC(c1ccco1)S(=O)(=O)c1ccc(F)cc1 (stereo not drawn)	/	?	.	/	.	?
CN1c2ccccc2C(O)=C(C(=O)Nc2ccccc2)S1(=O)=O	.	?	.	.	.	?
CCCC(NC(=O)c1c(C)noc1C)C12CC3CC(CC(C3)C1)C2 (stereo not drawn)	.	.	.	.	.	.
N#CC(=Cc1ccnc2ccccc12)c1ccccc1	.	21µM	.	.	.	?
N#Cc1cccnc1N1CCN(C(=O)c2cccc3c2C(=O)c2ccc(Cl)cc2S3(=O)=O)CC1	.	16.4µM	.	?	.	?
CCOC(=O)c1c(C)[nH]c(CCC(=O)Nc2ccccc2C(=O)OC)c1C	/	23µM	.	/	.	?
Cn1cccc1C(=O)N1CCC2(CC1)CCN(c1ccc(-c3ccccc3)cc1)CC2	/	8.2µM	/	/	/	9.2µM
CCOC(=O)CSC1=C(C#N)C(c2ccc(C)cc2)C(C(=O)OC)C(=O)N1 (stereo not drawn)	.	.	.	.	.	.
CCc1nc(N)nc(N)c1-c1ccc(Cl)cc1	1.2µM	0.65µM	.	0.82µM	?	0.94µM
COCCNC(=O)C1(C)CCCN(C(=O)c2ccc(C)c(F)c2)C1 (stereo not drawn)	.	.	.	.	.	.
Cc1cc(NC(=O)c2cc(-c3ccncc3)nc3c(C)cccc23)no1	3.66µM	2.91µM	.	5.8µM	.	4.11µM
COc1ccc(-c2cc3nc(NCCN4CCCC4)n(C)c(=O)c3s2)cc1OC	.	18µM	.	.	.	?
CCN1C(=O)[C@@H]2[C@@H](c3ccc(-c4ccc(OC)cc4)cc3)N3CCC[C@@]3(C(=O)OC)[C@@H]2C1=O	.	21µM	.	.	.	?
C[C@H](CO)N1C[C@H](C)[C@@H](CN(C)Cc2cccnc2)Oc2ncc(-c3cccc(C#N)c3)cc2C1=O	.	.	.	.	.	?
Cc1noc(C)c1NC(=O)Nc1cccc2c1O[C@H](CN(C)C(=O)Nc1ccc3c(c1)OCO3)[C@@H](C)CN([C@H](C)CO)C2=O	.	.	.	.	.	.
CC(C)C[C@H]1CNC(=S)N1C[C@H]1CCCN1C[C@H](Cc1ccccc1)N1C[C@H](CC(C)C)N(CCc2ccccc2)C1=S	.	16µM	.	.	?	13µM
CC(C)CN(C(=O)COC(=O)c1ccccc1NCc1ccco1)c1c(N)n(Cc2ccccc2)c(=O)[nH]c1=O	.	.	.	.	.	?
O=C(c1cccc(Cl)c1)N1CCC(=O)N([C@H](COCc2cccc(Cl)c2)Cc2ccccc2)CC1	16µM	23µM	/	?	/	?
CNc1cccc(-c2ccc(C(=O)N3CCOCC3)cc2)n1	.	.	.	.	.	.
CCOc1cccc(CC(=O)N2CCc3c([nH]c4ccccc34)C2c2ccc(C)cc2)c1OCC (stereo not drawn)	/	18µM	.	/	.	?
CCOc1ccc(Nc2ncnc3c2nc2n3CCCCC2)cc1	/	20.6µM	.	/	.	?
CC(=O)c1ccccc1OCCOc1ccccc1C(C)=O	.	?	.	.	.	.
Cc1ccc(CN2CCN(C3CCN(C(=O)OC(C)(C)C)CC3)C(=O)C2=O)cc1	/	.	.	/	.	.
CCOCCCN1C(=O)CN(C2CCCCCC2)C(=O)C1c1ccc(OC(C)C)c(OC)c1 (stereo not drawn)	/	.	.	/	.	.
SMILES	HT1080 IDH1KD tx	DT40 TDP1 no CPT	HepG2 tox	HT1080-NT tox	TGFb inhibitor	DT40 TDP1 CPT
CCN(CC(=O)NCc1ccc(Cl)cc1)C(=O)CSc1cccc(C(F)(F)F)c1	.	18µM	.	.	.	18µM
CCOC(=O)C1=NNC2(c3ccc(C)cc3)C(=O)N(c3ccc(Cl)cc3)C(=O)C12 (stereo not drawn)	.	.	.	.	.	.
CCN(CC)C(=O)c1ccc2nc([C@@H]3O[C@H](CO)[C@H](O)[C@H](O)[C@H]3O)[nH]c2c1	.	.	.	.	.	.
CCOc1cccc(CN2CCCC(C(=O)c3cccc(C(F)(F)F)c3)C2)c1O (stereo not drawn)	.	.	.	.	.	.
CCCCN(CCCC)c1nc(OC)nc(-n2nnc(C(C)=O)c2C)n1	.	?	.	.	.	23.1µM
C[C@H]1CN=C(N(C)C)N1CC1CCC(C(C)(C)C)CC1 (stereo partly drawn)	?	12µM	.	?	?	13µM
O=C(CN1C(=O)COc2ccc(S(=O)(=O)Nc3ccccc3)cc21)Nc1cccc(Cl)c1	/	?	.	/	?	16µM
CN1CCN(S(=O)(=O)c2ccc(NC(=O)COc3ccccc3Cl)cc2)CC1	.	.	.	.	.	.
Cc1c(C#N)c(N=CN(C)C)c(C(=O)c2ccc(Br)cc2)n1-c1ccc(Cl)cc1	?	?	.	?	.	11µM
Cc1ccc(-c2cc3nc(NCCc4ccncc4)n(C)c(=O)c3s2)cc1	.	?	.	?	?	23µM
O=C1CCCN1c1ccc(S(=O)(=O)NCCOc2ccccc2)cc1	.	11µM	.	.	.	?
Cn1c(-c2ccccc2O)cc2ccccc21	.[9.24 µM]	18µM	.	?	.	?
CCOC(=O)C[C@@H](C#N)NC(=O)[C@@H]1CCCN1C(=O)[C@@H](NC(=O)c1ccc(N)c(Cl)c1)C(C)(C)C	/	/	.	/	?	/
COCC(=O)N1CCC2(CC1)CCN(c1ccc(-c3ccccc3)cc1)CC2	/	0.206µM	/	/	/	?
Cc1c(CC(=O)NCc2ccccc2Cl)c(=O)oc2cc(O)ccc12	/	.	.	/	.	?
Cc1ccc(CN2CCCN(Cc3cc(C)ccc3C)S2(=O)=O)cc1	.	.	.	.	.	.
Cc1cccc(-n2c(SCC(=O)Nc3ccccc3C)nc3c(oc4ccccc43)c2=O)c1	/	5.17µM	.	/	.	7.31µM
COc1ccc(Nc2ncnc3c2nc2n3CCCCC2)cc1	/	?	.	/	.	.
COc1cc2c[n+](C)c3c4ccccc4ccc3c2cc1OC	16µM	1.5µM	.	?	.	1µM
